Assay results as given in PubChem BioAssay (EPA / NIEHS).
Records with an inconclusive call do not appear. Calls of active or inactive are those of the source. How the source made its calls: active means hit-call score of the fitted dose curve at least 0.9, where 1 is the maximum; inconclusive means response in the unintended direction; inactive means score below 0.9.

target: human Retinoid X Receptor beta (RXRb), RXRB (gene 6257) (UniProt P28702); test: ATG_RXRb_TRANS: Attagene TRANS-FACTORIAL HepG2 Assay for human Retinoid X Receptor beta (RXRb) (AID 2283013)
Method: ATG_TRANS is a cell-based, multiplexed-readout assay that uses HepG2, a human liver cell line, with measurements taken at 24 hours after chemical dosing in a 24-well plate.ATG_RXRb_TRANS is one of 30 assay component(s) measured or calculated from the ATG_TRANS assay. It is designed to make measurements of mRNA induction, a form of inducible reporter, as detected with fluorescence intensity signals by Reverse transcription polymerase chain reaction (RT-PCR) and Capillary electrophoresis technology.Data from the assay component ATG_RXRb_TRANS was analyzed into 1 assay endpoint. This assay endpoint, ATG_RXRb_TRANS, was analyzed in the positive analysis fitting direction relative to DMSO as the negative control and baseline of activity. Using a type of inducible reporter, measures of mRNA for gain-of-signal activity can be used to understand the reporter gene at the transcription factor-level as they relate to the gene RXRB. Furthermore, this assay endpoint can be referred to as a primary readout, because this assay has produced multiple assay endpoints where this one serves a reporter gene function. To generalize the intended target to other relatable targets, this assay endpoint is annotated to the nuclear receptor intended target family, where the subfamily is non-steroidal.
Human liver HepG2 cells are transiently transfected with multiple reporter transcription units (MRTUs) in 6-well plates using FuGene 6 reagent (Roche; 3 ml FuGene/1 mg DNA). The MRTU constructs are regulated by a cis-regulating element (promoter). […] A major difference between the CIS and TRANS system is that in CIS activities of endogenous TFs are measured, whereas the TRANS assay evaluates changes in activities of exogenous, chimeric NR-Gal4 proteins. […] At the end of 24 hour incubation, total RNA was isolated using TriZol reagent (Invitrogen). The isolated RNA is then reverse-transcribed using oligo(dT) primer and Mo-MLV reverse transcriptase (Invitrogen) with DNAse I (Ambion) treatment for 30 min. The one-tenth of the produced cDNA was amplified by PCR using Taq DNA polymerase (Invitrogen) and two reporter sequence-specific primers. The PCR products were fluorescently labeled by primer extension with 6-arboxyfluorescein (6-FAM) 5'-labeled reporter sequence-specific primer (2 min at 95 C, 20 s at 68 C and 10 min at 72 C) and these products were digested with 5U of HpaI (New England Biolabs) for 2h at 37 C. The fragments were purified using Qiaquick PCR columns (Qiagen), analyzed on an ABI 3130xL genetic analyzer (Applied Biosystems) with peak positions identified by using a set of X-rhodamine (ROX)-labeled MapMarker1000 molecular weight standards (BioVentures). The raw capillary electrophoresis data was processed using Attagraph software (Attagene).

human Retinoid X Receptor beta (RXRb), RXRB (gene 6257), sequence (P28702 whole entry, looked up): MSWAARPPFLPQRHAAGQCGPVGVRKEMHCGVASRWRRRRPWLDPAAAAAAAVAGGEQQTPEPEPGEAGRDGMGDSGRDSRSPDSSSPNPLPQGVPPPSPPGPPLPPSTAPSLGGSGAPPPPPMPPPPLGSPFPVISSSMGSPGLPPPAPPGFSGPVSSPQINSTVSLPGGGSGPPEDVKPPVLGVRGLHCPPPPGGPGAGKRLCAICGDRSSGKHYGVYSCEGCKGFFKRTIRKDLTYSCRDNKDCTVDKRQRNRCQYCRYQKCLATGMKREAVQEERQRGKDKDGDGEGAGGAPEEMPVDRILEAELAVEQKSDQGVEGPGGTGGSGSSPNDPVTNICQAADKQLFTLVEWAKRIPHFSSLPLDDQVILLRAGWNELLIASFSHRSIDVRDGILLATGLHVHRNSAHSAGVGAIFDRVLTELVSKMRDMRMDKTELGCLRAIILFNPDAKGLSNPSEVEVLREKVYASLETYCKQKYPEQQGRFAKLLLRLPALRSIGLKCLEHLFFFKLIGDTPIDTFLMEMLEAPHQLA

| SMILES | outcome | AC50 |
| --- | --- | --- |
| ClCCOCCOCCCl | inactive | – |
| CCCCOCCOC(=O)c1ccccc1C(=O)OCCOCCCC | inactive | – |
| O=c1cc(-c2ccc(O)cc2)oc2cc(O)cc(O)c12 | inactive | – |
| CC(C)N(c1ccccc1)C(C)C | inactive | – |
| Cc1ccccc1S | inactive | – |
| CN(C)c1ccc(C=O)cc1 | inactive | – |
| C=COCC1CCC(COC=C)CC1 (stereo not given) | inactive | – |
| CC1=CC[C@@H](C(C)(C)O)CC1 | inactive | – |
| CC=CC(=O)C1=C(C)C=CCC1(C)C | inactive | – |
| O=C(O)c1ccc(C(=O)O)c(C(=O)O)c1 | inactive | – |
| CCCCOCCOCCOCCO | inactive | – |
| CCCCCCCCCC(=O)OCC | – | 100 µM (active) |
| CC(C)N1C(=O)c2ccccc2C1=O | inactive | – |
| CC(C)CCOC(=O)CC(C)C | – | 100 µM (active) |
| CC(=O)c1ccc2ccccc2c1 | inactive | – |
| CCCCCC#CC(=O)OC | – | 100 µM (active) |
| COC(=O)c1ccc(C(=O)OC)cc1 | inactive | – |
| O=C(O)c1cc2ccccc2cc1O | inactive | – |
| C=CC(C)(CCC=C(C)C)OC(=O)CC (stereo not given) | inactive | – |
| CCOC(=O)CCCCCCCCC(=O)OCC | inactive | – |

| SMILES | outcome | AC50 |
| --- | --- | --- |
| S=c1[nH][nH]c(=S)s1 | inactive | – |
| CCCCCCC(O)CCOC(C)=O (stereo not given) | inactive | – |
| CCCCCCCCCCCCN1CCOCC1 | – | 42.8 µM (active) |
| CC(=O)Nc1cc(S(=O)(=O)O)cc2cc(S(=O)(=O)O)c(N=Nc3ccccc3)c(O)c12 | inactive | – |
| CCC(C)COC(=O)CC(C)C (stereo not given) | inactive | – |
| Brc1cc(Br)cc(Br)c1 | – | 59.7 µM (active) |
| CCCCCCCOC(C)=O | inactive | – |
| COc1ccccc1NC(=O)CC(C)=O | inactive | – |
| C=C(C)CCCC(C)CCO (stereo not given) | inactive | – |
| C=C(C)C(=O)OCCOCCOC(=O)C(=C)C | inactive | – |
| CCC(C)(C)C1CCC(=O)CC1 | – | 50.6 µM (active) |
| CCCOC(=O)CC | inactive | – |
| CCNC(=S)NCC | inactive | – |
| CCC(=O)OC(C)(C)C1CC=C(C)CC1 (stereo not given) | inactive | – |
| CCCCCCOc1ccc(O)cc1 | inactive | – |
| O=C(OCc1ccccc1)c1ccccc1O | – | 50.1 µM (active) |
| CC(=O)CCC(=O)O | inactive | – |
| CCOC(=O)C=Cc1ccccc1 | inactive | – |
| CCCCCC1CCC(=O)O1 (stereo not given) | inactive | – |
| NC(=O)c1cnccn1 | inactive | – |
